According to PubChem BioAssay (NCI):
Compounds without any hit were thinned out: in the full panel of roughly 79,000, 15% have a hit. A number with no mark means an inactive call. The source made the active and inactive calls. Cut-off read from the data, not from the text of the source: active = growth inhibition above about 70%; inactive = the rest.

Assays:
[1] = NCI Yeast Anticancer Drug Screen. Data for the rad52 strain (AID 147);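 note: 0% = growth of vehicle-treated control cultures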; conditions: S. cerevisiae rad52 mutant growth inhibition, stronger effect = higher value
Method in brief: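 Genetically altered yeast (DNA damage repair defect) treated with compound; inhibition calculated relative to vehicle.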

[2] = NCI Yeast Anticancer Drug Screen. Data for the wt1 strain (AID 149);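 note: 0% = growth of vehicle-treated wt1 cultures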; conditions: S. cerevisiae wt1 strain (SPY 50644) growth inhibition, stronger effect = higher value
Method in brief: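 Each compound is tested on wt1 yeast and the loss of growth versus vehicle gives the inhibition value.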

[3] = NCI Yeast Anticancer Drug Screen. Data for the rad50EPP+ strain (AID 151);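 note: 0% = growth of vehicle-treated control cultures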; conditions: S. cerevisiae rad50 mutant strain, stronger effect = higher value
Method in brief: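 Strain rad50EPP+; compound exposure; % growth inhibition vs vehicle.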

[4] = NCI Yeast Anticancer Drug Screen. Data for the mgt1 strain (AID 153); conditions: S. cerevisiae mgt1 mutant growth inhibition, stronger effect = higher value
Method in brief: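 Read-out: yeast growth inhibition vs vehicle control. Strain mgt1, drawn from a panel altered in DNA damage repair or cell cycle control.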

[5] = NCI Yeast Anticancer Drug Screen. Data for the rad50 strain (AID 155);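 note: 0% = growth of vehicle-only cultures of the same strain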; conditions: S. cerevisiae rad50 strain growth inhibition, stronger effect = higher value
Method in brief: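 Vehicle-treated cultures provide the reference for the growth inhibition reported for compound-exposed, repair-deficient yeast.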

[6] = NCI Yeast Anticancer Drug Screen. Data for the mec2-1 strain (AID 157); conditions: S. cerevisiae mec2-1 strain, stronger effect = higher value
Method in brief: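 Cells of the genetically defined mec2-1 yeast strain are incubated with test compound. Inhibition of growth is calculated against vehicle-treated controls.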

[7] = NCI Yeast Anticancer Drug Screen. Data for the rad14 strain (AID 159);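 note: 0% = growth of vehicle-treated control cultures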; conditions: S. cerevisiae rad14 strain growth inhibition, stronger effect = higher value
Method in brief: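 Inhibition of growth is reported for a repair-deficient yeast mutant following compound treatment, calculated relative to cultures that received vehicle.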

[8] = NCI Yeast Anticancer Drug Screen. Data for the sgs1 mgt1 strain (AID 161);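 note: 0% = growth of cultures given vehicle only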; conditions: S. cerevisiae sgs1 mgt1 strain, stronger effect = higher value
Method in brief: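 Test agents were incubated with a DNA-repair-mutant yeast strain. Growth was then read and compared against vehicle-treated controls.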

[9] = NCI Yeast Anticancer Drug Screen. Data for the CLN2oe strain (AID 163);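 note: 0% = growth of vehicle-only control cultures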; conditions: S. cerevisiae CLN2oe strain, stronger effect = higher value
Method in brief: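 Strain altered in cell-cycle control, incubated with compound; growth compared to solvent-treated controls.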

[10] = NCI Yeast Anticancer Drug Screen. Data for the cln2 rad14 strain (AID 165);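 note: 0% = growth equal to vehicle treated cultures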; conditions: S. cerevisiae cln2 rad14 strain, stronger effect = higher value
Method in brief: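 The screen exposed genetically defined yeast (cln2 rad14) to test compounds and scored growth inhibition relative to vehicle-treated controls.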

[11] = NCI Yeast Anticancer Drug Screen. Data for the bub3 strain (AID 167); conditions: S. cerevisiae bub3 mutant strain, stronger effect = higher value
Method in brief: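 Mutant yeast screening strain plus compound; vehicle-treated cultures serve as the 0% inhibition reference.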

[12] = NCI Yeast Anticancer Drug Screen. Data for the wt2 strain (AID 169); conditions: S. cerevisiae wt2 strain growth inhibition, stronger effect = higher value
Method in brief: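 Steps: yeast strain treated with compound; growth recorded; inhibition calculated relative to cultures given vehicle alone.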

[13] = NCI Yeast Anticancer Drug Screen. Data for the mlh1 strain (AID 171);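 note: 0% = growth of vehicle-treated control cultures of the same strain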; conditions: S. cerevisiae mlh1 strain growth inhibition, stronger effect = higher value
Method in brief: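 Yeast screen: mutant strain plus compound, growth scored against vehicle control wells.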

[14] = NCI Yeast Anticancer Drug Screen. Data for the sgs1 strain (AID 173);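 note: 0% = growth of vehicle-only control cultures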; conditions: S. cerevisiae sgs1 mutant, stronger effect = higher value
Method in brief: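 Inhibition of yeast growth served as the measure. The mutant strain was treated with each compound, and growth was normalised to cultures receiving vehicle alone.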

[15] = NCI Yeast Anticancer Drug Screen. Data for the mlh1 rad18 strain (AID 175); conditions: S. cerevisiae mlh1 rad18 strain growth inhibition, stronger effect = higher value
Method in brief: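 Compound-treated yeast growth, normalised to vehicle controls. Strain bears defined DNA repair mutations.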

[16] = NCI Yeast Anticancer Drug Screen. Data for the rad18 strain (AID 177); conditions: S. cerevisiae rad18 mutant growth inhibition, stronger effect = higher value
Method in brief: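 Inhibition values reflect reduced yeast growth compared with vehicle-treated controls, using a strain engineered with a DNA damage repair defect.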

[17] = at 5.0 µM (retest, dose inferred, filed as 0.5)
[18] = at 50.0 µM (retest, dose inferred, filed as 5.0)

## c1ccc(Cc2cc(-c3ccccc3)n[nH]2)cc1
[1]; at 1.2 µM
  growth inhibition: -7%
[1]; at 3.7 µM
  growth inhibition: -5%
[1]; at 11.0 µM
  growth inhibition: -12%
[1]; at 33.0 µM
  growth inhibition: 0%
[1]; at 100.0 µM
  growth inhibition: 59%
[2]; at 1.2 µM
  growth inhibition: -6%
[2]; at 3.7 µM
  growth inhibition: -10%
[2]; at 11.0 µM
  growth inhibition: -15%
[2]; at 33.0 µM
  growth inhibition: -16%
[2]; at 100.0 µM
  growth inhibition: 44%
[3]; at 1.2 µM
  growth inhibition: -3%
[3]; at 3.7 µM
  growth inhibition: 1%
[3]; at 11.0 µM
  growth inhibition: 5%
[3]; at 33.0 µM
  growth inhibition: 22%
[3]; at 100.0 µM
  growth inhibition: 58%
[4]; at 1.2 µM
  growth inhibition: -4%
[4]; at 3.7 µM
  growth inhibition: -8%
[4]; at 11.0 µM
  growth inhibition: -11%
[4]; at 33.0 µM
  growth inhibition: 8%
[4]; at 100.0 µM
  growth inhibition: 50%
[5]; at 1.2 µM
  growth inhibition: -10%
[5]; at 3.7 µM
  growth inhibition: -19%
[5]; [17]
  growth inhibition: -136%
[5]; at 11.0 µM
  growth inhibition: 7%
[5]; at 33.0 µM
  growth inhibition: 5%
[5]; [18]
  growth inhibition: 31%
[5]; at 50.0 µM
  growth inhibition: 97% (active)
[5]; at 100.0 µM
  growth inhibition: 60%
[6]; at 1.2 µM
  growth inhibition: 2%
[6]; at 3.7 µM
  growth inhibition: -4%
[6]; [17]
  growth inhibition: -51%
[6]; at 11.0 µM
  growth inhibition: -23%
[6]; at 33.0 µM
  growth inhibition: -11%
[6]; [18]
  growth inhibition: -13%
[6]; at 50.0 µM
  growth inhibition: 97% (active)
[6]; at 100.0 µM
  growth inhibition: 43%
[7]; at 1.2 µM
  growth inhibition: -3%
[7]; at 3.7 µM
  growth inhibition: -4%
[7]; at 11.0 µM
  growth inhibition: -7%
[7]; at 33.0 µM
  growth inhibition: 6%
[7]; at 100.0 µM
  growth inhibition: 58%
[8]; [17]
  growth inhibition: -64%
[8]; [18]
  growth inhibition: 46%
[8]; at 50.0 µM
  growth inhibition: 89.8% (active)
[9]; at 1.2 µM
  growth inhibition: -8%
[9]; at 3.7 µM
  growth inhibition: -8%
[9]; at 11.0 µM
  growth inhibition: -14%
[9]; at 33.0 µM
  growth inhibition: 0%
[9]; at 100.0 µM
  growth inhibition: 55%
[10]; [17]
  growth inhibition: -72%
[10]; [18]
  growth inhibition: -13%
[10]; at 50.0 µM
  growth inhibition: 70.4% (active)
[11]; at 1.2 µM
  growth inhibition: -15%
[11]; at 3.7 µM
  growth inhibition: -5%
[11]; [17]
  growth inhibition: -59%
[11]; at 11.0 µM
  growth inhibition: 9%
[11]; at 33.0 µM
  growth inhibition: 37%
[11]; [18]
  growth inhibition: 62%
[11]; at 50.0 µM
  growth inhibition: 93.8% (active)
[11]; at 100.0 µM
  growth inhibition: 80% (active)
[12]; at 1.2 µM
  growth inhibition: -3%
[12]; at 3.7 µM
  growth inhibition: -4%
[12]; at 11.0 µM
  growth inhibition: -7%
[12]; at 33.0 µM
  growth inhibition: 10%
[12]; at 100.0 µM
  growth inhibition: 52%
[13]; at 1.2 µM
  growth inhibition: 4%
[13]; at 3.7 µM
  growth inhibition: -12%
[13]; at 11.0 µM
  growth inhibition: -11%
[13]; at 33.0 µM
  growth inhibition: 5%
[13]; at 100.0 µM
  growth inhibition: 55%
[14]; at 1.2 µM
  growth inhibition: -3%
[14]; at 3.7 µM
  growth inhibition: -11%
[14]; at 11.0 µM
  growth inhibition: -5%
[14]; at 33.0 µM
  growth inhibition: 27%
[14]; at 100.0 µM
  growth inhibition: 69%
[15]; [17]
  growth inhibition: -125%
[15]; [18]
  growth inhibition: 9%
[15]; at 50.0 µM
  growth inhibition: 96.8% (active)
[16]; at 1.2 µM
  growth inhibition: -5%
[16]; at 3.7 µM
  growth inhibition: -4%
[16]; at 11.0 µM
  growth inhibition: -1%
[16]; at 33.0 µM
  growth inhibition: 19%
[16]; at 100.0 µM
  growth inhibition: 61%

## CCCOC(=O)C(F)C(Br)C(=O)OCCC (stereo not drawn)
[1]; at 1.2 µM
  growth inhibition: 38%
[1]; at 3.7 µM
  growth inhibition: 89% (active)
[1]; at 11.0 µM
  growth inhibition: 96% (active)
[1]; at 33.0 µM
  growth inhibition: 96% (active)
[1]; at 100.0 µM
  growth inhibition: 99% (active)
[2]; at 1.2 µM
  growth inhibition: 42%
[2]; at 3.7 µM
  growth inhibition: 95% (active)
[2]; at 11.0 µM
  growth inhibition: 98% (active)
[2]; at 33.0 µM
  growth inhibition: 97% (active)
[2]; at 100.0 µM
  growth inhibition: 99% (active)
[3]; at 1.2 µM
  growth inhibition: 33%
[3]; at 3.7 µM
  growth inhibition: 28%
[3]; at 11.0 µM
  growth inhibition: 94% (active)
[3]; at 33.0 µM
  growth inhibition: 98% (active)
[3]; at 100.0 µM
  growth inhibition: 98% (active)
[4]; at 1.2 µM
  growth inhibition: 54%
[4]; at 3.7 µM
  growth inhibition: 90% (active)
[4]; at 11.0 µM
  growth inhibition: 97% (active)
[4]; at 33.0 µM
  growth inhibition: 98% (active)
[4]; at 100.0 µM
  growth inhibition: 99% (active)
[5]; at 1.2 µM
  growth inhibition: 58%
[5]; at 3.7 µM
  growth inhibition: 90% (active)
[5]; [17]
  growth inhibition: 44%
[5]; at 11.0 µM
  growth inhibition: 97% (active)
[5]; at 33.0 µM
  growth inhibition: 97% (active)
[5]; [18]
  growth inhibition: 98% (active)
[5]; at 50.0 µM
  growth inhibition: 89.8% (active)
[5]; at 100.0 µM
  growth inhibition: 99% (active)
[6]; at 1.2 µM
  growth inhibition: 71% (active)
[6]; at 3.7 µM
  growth inhibition: 97% (active)
[6]; [17]
  growth inhibition: 67%
[6]; at 11.0 µM
  growth inhibition: 97% (active)
[6]; at 33.0 µM
  growth inhibition: 98% (active)
[6]; [18]
  growth inhibition: 100% (active)
[6]; at 50.0 µM
  growth inhibition: 92% (active)
[6]; at 100.0 µM
  growth inhibition: 99% (active)
[7]; at 1.2 µM
  growth inhibition: 21%
[7]; at 3.7 µM
  growth inhibition: 67%
[7]; at 11.0 µM
  growth inhibition: 97% (active)
[7]; at 33.0 µM
  growth inhibition: 97% (active)
[7]; at 100.0 µM
  growth inhibition: 100% (active)
[8]; [17]
  growth inhibition: 21%
[8]; [18]
  growth inhibition: 98% (active)
[8]; at 50.0 µM
  growth inhibition: 91.9% (active)
[9]; at 1.2 µM
  growth inhibition: 48%
[9]; at 3.7 µM
  growth inhibition: 87% (active)
[9]; at 11.0 µM
  growth inhibition: 97% (active)
[9]; at 33.0 µM
  growth inhibition: 97% (active)
[9]; at 100.0 µM
  growth inhibition: 98% (active)
[10]; [17]
  growth inhibition: 11%
[10]; [18]
  growth inhibition: 70% (active)
[10]; at 50.0 µM
  growth inhibition: 90.7% (active)
[11]; at 1.2 µM
  growth inhibition: 38%
[11]; at 3.7 µM
  growth inhibition: 82% (active)
[11]; [17]
  growth inhibition: 30%
[11]; at 11.0 µM
  growth inhibition: 93% (active)
[11]; at 33.0 µM
  growth inhibition: 96% (active)
[11]; [18]
  growth inhibition: 99% (active)
[11]; at 50.0 µM
  growth inhibition: 90.5% (active)
[11]; at 100.0 µM
  growth inhibition: 96% (active)
[12]; at 1.2 µM
  growth inhibition: 57%
[12]; at 3.7 µM
  growth inhibition: 98% (active)
[12]; at 11.0 µM
  growth inhibition: 98% (active)
[12]; at 33.0 µM
  growth inhibition: 98% (active)
[12]; at 100.0 µM
  growth inhibition: 100% (active)
[13]; at 1.2 µM
  growth inhibition: 40%
[13]; at 3.7 µM
  growth inhibition: 92% (active)
[13]; at 11.0 µM
  growth inhibition: 98% (active)
[13]; at 33.0 µM
  growth inhibition: 97% (active)
[13]; at 100.0 µM
  growth inhibition: 99% (active)
[14]; at 1.2 µM
  growth inhibition: 50%
[14]; at 3.7 µM
  growth inhibition: 96% (active)
[14]; at 11.0 µM
  growth inhibition: 98% (active)
[14]; at 33.0 µM
  growth inhibition: 97% (active)
[14]; at 100.0 µM
  growth inhibition: 99% (active)
[16]; at 1.2 µM
  growth inhibition: 59%
[16]; at 3.7 µM
  growth inhibition: 93% (active)
[16]; at 11.0 µM
  growth inhibition: 97% (active)
[16]; at 33.0 µM
  growth inhibition: 96% (active)
[16]; at 100.0 µM
  growth inhibition: 98% (active)
